Where “and” joins values, the source holds several entries; their conditions need not be identical. Identical values can stand only once. Calls of active or inactive are those of the source. Entries that show only a call come without a potency. Unless noted, the call rests on the fitted dose curve; in most records, active means well fitted curve in the direction sought with a large enough effect; inconclusive means small, poorly fitted or top-dose-only effect, or another doubt; inactive means no such curve, though single readings can be large; an effect the other way counts as inactive or inconclusive.
Key:
[1] = MultiTox-Fluor Cytotoxicity Assay - LYMP1-001 - Live Cells (AID 947); conditions: LYMP1-001 lymphoblastoid cells, live-cell protease fluorescence viability; series mostly up to 92.2 µM; further: potency means the concentration at half of the fitted maximal effect
[2] = target: Estrogen receptor (Homo sapiens) (UniProt P03372); assay: qHTS assay for small molecule antagonists of estrogen receptor alpha signaling (AID 588513; active means well fitted curve in the direction sought with a large enough effect in the signal ratio, with a control signal flat, not every such curve was filed as active; inconclusive means small, poorly fitted or top-dose-only effect, or effect the other way, or a change in a side signal; inactive means no such curve, though single readings can be large or run the other way; the % refers to the signal ratio; further: potency means the concentration at half of the fitted maximal effect); conditions: ER-alpha-UAS-bla HEK293, beta-lactamase ratio, antagonist mode; series mostly up to 76.9 µM
Estrogen receptor (Homo sapiens), sequence (P03372 whole entry, looked up): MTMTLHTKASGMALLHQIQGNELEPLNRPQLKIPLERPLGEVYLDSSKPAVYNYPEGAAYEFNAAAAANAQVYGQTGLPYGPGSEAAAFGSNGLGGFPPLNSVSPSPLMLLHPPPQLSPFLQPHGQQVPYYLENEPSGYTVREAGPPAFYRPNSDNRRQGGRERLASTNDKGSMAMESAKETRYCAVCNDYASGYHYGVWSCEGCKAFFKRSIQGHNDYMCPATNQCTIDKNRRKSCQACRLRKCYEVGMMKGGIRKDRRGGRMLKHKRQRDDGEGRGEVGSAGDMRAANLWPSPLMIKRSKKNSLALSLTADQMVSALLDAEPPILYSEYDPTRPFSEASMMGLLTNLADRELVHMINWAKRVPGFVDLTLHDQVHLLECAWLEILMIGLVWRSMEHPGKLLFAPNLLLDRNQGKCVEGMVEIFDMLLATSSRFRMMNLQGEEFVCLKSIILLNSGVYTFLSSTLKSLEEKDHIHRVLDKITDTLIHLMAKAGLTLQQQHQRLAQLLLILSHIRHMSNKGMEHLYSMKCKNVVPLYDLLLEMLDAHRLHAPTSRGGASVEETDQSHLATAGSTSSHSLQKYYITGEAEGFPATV
In short: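 Antagonist-mode qHTS in ER-alpha-UAS-bla HEK 293 cells: compound titration, 0.5nM estradiol for 18 h, CCF4 fluorescence, Hill-derived IC50.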

[3] = target: Estrogen receptor (Homo sapiens) (UniProt P03372); assay: qHTS assay for small molecule agonists of estrogen receptor alpha signaling (AID 588514; calls by dose curve; further: nearly all actives have a fitted effect of over 70% in size); conditions: ER-alpha-UAS-bla HEK293, beta-lactamase ratio, 18 h; series mostly up to 76.8 µM
In short: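 ER-alpha-UAS-bla GripTite HEK 293 cells in medium with 2% charcoal/dextran-treated FBS were treated with compound titrations at 37 C for 18 hrs; beta-lactamase reporter read by CCF4 fluorescence after 2 hrs at RT.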

[4] = target: Peroxisome proliferator-activated receptor gamma (Homo sapiens) (UniProt P37231); assay: qHTS assay for small molecule agonists of peroxisome proliferator-activated receptor gamma signaling (AID 588536; active means well fitted curve in the direction sought with a large enough effect in the signal ratio, with a control signal flat, not every such curve was filed as active; inconclusive means small, poorly fitted or top-dose-only effect, or effect the other way, or a change in a side signal; inactive means no such curve, though single readings can be large or run the other way; the % refers to the signal ratio); conditions: HEK293 PPARg-UAS-bla, beta-lactamase ratio, 16 h, percent of rosiglitazone response, DMSO as zero; series mostly up to 76.7 µM
Peroxisome proliferator-activated receptor gamma (Homo sapiens), sequence (P37231 whole entry, looked up): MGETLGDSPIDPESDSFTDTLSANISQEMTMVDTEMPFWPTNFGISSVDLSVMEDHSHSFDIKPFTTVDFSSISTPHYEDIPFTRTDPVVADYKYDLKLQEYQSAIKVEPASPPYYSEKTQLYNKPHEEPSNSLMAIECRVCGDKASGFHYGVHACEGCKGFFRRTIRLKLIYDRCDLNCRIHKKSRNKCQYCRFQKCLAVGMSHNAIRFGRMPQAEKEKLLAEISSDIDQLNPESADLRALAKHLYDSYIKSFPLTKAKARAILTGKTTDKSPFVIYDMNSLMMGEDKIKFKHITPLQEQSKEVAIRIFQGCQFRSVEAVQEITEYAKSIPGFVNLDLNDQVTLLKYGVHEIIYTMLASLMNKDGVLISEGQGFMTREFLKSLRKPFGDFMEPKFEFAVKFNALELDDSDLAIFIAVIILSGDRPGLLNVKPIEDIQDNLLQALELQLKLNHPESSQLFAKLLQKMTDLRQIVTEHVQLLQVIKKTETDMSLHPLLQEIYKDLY
In short: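 Ratiometric blue/green fluorescence (405 nm excitation; 460 and 530 nm emission) from CCF4-loaded HEK293 reporter cells serves as signal. Exposure to test compounds lasts 16 h at 37 C in medium containing 1% charcoal/dextran-treated serum.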

[5] = qHTS assay for small molecule agonists of retinoid X receptor alpha signaling (AID 588544); conditions: HEK293T RXRa-UAS-bla, beta-lactamase reporter, 18 h; 530 nm emission
[6] = target: Thyroid hormone receptor beta (Homo sapiens) (UniProt P10828); assay: qHTS assay for small molecule antagonists of thyroid hormone receptor beta signaling (AID 588547; active means well fitted inhibition curve with a large enough effect in the signal ratio, with a control signal flat, not every such curve was filed as active; inconclusive means small, poorly fitted or top-dose-only effect, or effect the other way, or a change in a side signal; the % refers to the signal ratio;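 further: cells stimulated with 0.4 nM T3 agonist during compound exposure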); conditions: TR-UAS-bla HEK293, beta-lactamase ratio, antagonist mode, 18 h
Thyroid hormone receptor beta (Homo sapiens), sequence (P10828 whole entry, looked up): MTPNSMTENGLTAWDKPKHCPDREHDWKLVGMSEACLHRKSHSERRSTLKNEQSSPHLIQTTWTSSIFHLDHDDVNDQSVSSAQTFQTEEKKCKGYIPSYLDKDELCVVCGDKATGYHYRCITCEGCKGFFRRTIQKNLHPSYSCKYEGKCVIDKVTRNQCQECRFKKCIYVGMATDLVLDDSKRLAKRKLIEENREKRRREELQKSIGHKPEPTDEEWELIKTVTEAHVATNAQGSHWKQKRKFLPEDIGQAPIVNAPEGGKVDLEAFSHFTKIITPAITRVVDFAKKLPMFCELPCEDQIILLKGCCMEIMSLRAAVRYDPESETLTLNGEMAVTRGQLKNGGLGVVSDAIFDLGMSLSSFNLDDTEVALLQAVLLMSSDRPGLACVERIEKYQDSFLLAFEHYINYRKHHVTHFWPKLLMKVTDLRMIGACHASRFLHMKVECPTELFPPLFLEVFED
In short: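 Inhibition of T3-driven (0.4nM final) beta-lactamase reporter activity was measured over 0.59 nM to 92 uM compound after 18 h at 37 C. The cells were GripTite HEK293 TR-UAS-bla in charcoal/dextran-stripped serum, with CCF4 ratio read-out and IC50 from Hill fits.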

[7] = qHTS assay for small molecule activators of the p53 signaling pathway (AID 651743; active means well fitted activation curve with a large enough effect in the signal ratio, not every such curve was filed as active; inconclusive means small, poorly fitted or top-dose-only effect, or a change in a side signal; the % refers to the signal ratio); conditions: HCT-116 p53RE-bla, beta-lactamase FRET ratio, 16 h; activation: stronger effect = higher value
In short: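 Screen for p53 pathway agonists uses stably transfected p53RE-bla HCT-116 cells, 4,000 per well, treated 16 h at 37 C with compounds in DMSO.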

[8] = qHTS assay for small molecule disruptors of the mitochondrial membrane potential - 1 hr assay (AID 651754; calls by dose curve; further: nearly all actives have a fitted effect of over 35% in size); conditions: series mostly up to 92.2 µM
In short: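 HepG2 cells, attached overnight at 37C, were exposed to compound or DMSO vehicle for 1 hr at 37C, 5% CO2, then stained with Mito-MPS dye for 30 min. Red aggregate versus green monomer fluorescence reports membrane potential.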

[9] = qHTS assay for small molecule disruptors of the mitochondrial membrane potential - 5 hr assay (AID 651755; calls by dose curve; further: nearly all actives have a fitted effect of over 40% in size); conditions: JC-1-type ratio dye; series mostly up to 92.2 µM
In short: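 HepG2, 2,000 cells/well, overnight attach; cpd or DMSO 5 hr, 37C/5% CO2; Mito-MPS 30 min 37C; fluor 490/535 + 540/590 nm.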

[10] = target: Tumor necrosis factor (Homo sapiens) (UniProt P01375); assay: qHTS assay to identify small molecules that stimulate Tumor Necrosis Factor-alpha (TNF-alpha) secretion (AID 651757; active means well fitted curve in the direction sought with a large enough effect in the signal ratio; inconclusive means small, poorly fitted or top-dose-only effect, or a change in a side signal; inactive means no such curve, though single readings can be large or run the other way; the % refers to the signal ratio); conditions: Human cells, HTRF 665/615 ratio; series mostly up to 92.2 µM
Tumor necrosis factor (Homo sapiens), sequence (P01375 whole entry, looked up): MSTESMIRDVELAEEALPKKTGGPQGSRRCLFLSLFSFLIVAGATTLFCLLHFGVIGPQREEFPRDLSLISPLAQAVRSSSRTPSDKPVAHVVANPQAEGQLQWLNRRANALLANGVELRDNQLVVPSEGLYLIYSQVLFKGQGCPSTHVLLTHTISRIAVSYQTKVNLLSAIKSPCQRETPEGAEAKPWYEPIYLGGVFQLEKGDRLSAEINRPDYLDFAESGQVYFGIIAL
In short: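 THP-1 cells were exposed to compounds for 17 hrs at 37 C, after which secreted TNF-alpha was measured by homogeneous HTRF (TR-FRET) using cryptate- and XL665-labeled anti-TNF-alpha antibodies, read after 3 hr at room temperature.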

[11] = qHTS assay for environmental chemicals that activate the Aryl hydrocarbon Receptor (AhR) signaling pathway (AID 651777); conditions: 1A2-DRE human hepatoma cells, luciferase, 24 h; activation: stronger effect = higher value; further: nearly all actives have a fitted effect of over 15% in size
In short: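 Concentration–response screening used 1,200 1A2-DRE cells per well, 24 hr compound exposure (37 C, 5% CO2), and One-Glo luminescence as the AhR-driven CYP1A2 reporter signal.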

[12] = target: Nuclear receptor ROR-gamma (Homo sapiens) (UniProt P51449); assay: qHTS assay for small molecule antagonists of the retinoid-related orphan receptor gamma (ROR-gamma) signaling pathway (AID 651802); conditions: ROR-gamma antagonist cell reporter assay; series mostly up to 92.2 µM; further: nearly all actives have a fitted effect of over 60% in size; further: potency means the concentration at half of the fitted maximal effect
Nuclear receptor ROR-gamma (Homo sapiens), sequence (P51449 whole entry, looked up): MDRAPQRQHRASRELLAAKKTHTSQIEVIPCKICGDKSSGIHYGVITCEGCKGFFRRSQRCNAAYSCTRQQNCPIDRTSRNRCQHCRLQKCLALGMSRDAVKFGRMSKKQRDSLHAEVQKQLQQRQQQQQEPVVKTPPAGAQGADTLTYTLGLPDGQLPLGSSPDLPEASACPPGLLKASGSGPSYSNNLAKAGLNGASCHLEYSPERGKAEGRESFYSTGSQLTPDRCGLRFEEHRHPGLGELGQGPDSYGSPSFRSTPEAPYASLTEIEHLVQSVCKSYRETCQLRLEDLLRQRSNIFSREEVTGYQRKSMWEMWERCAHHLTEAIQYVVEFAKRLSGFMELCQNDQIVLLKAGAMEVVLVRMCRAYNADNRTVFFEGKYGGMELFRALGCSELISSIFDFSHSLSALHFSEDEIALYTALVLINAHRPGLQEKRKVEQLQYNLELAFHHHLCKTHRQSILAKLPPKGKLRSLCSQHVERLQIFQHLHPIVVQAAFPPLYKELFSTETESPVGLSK
In short: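 CHO cells carrying TET-inducible ROR-gamma and an ROR response element–luciferase reporter were exposed to compound, then induced with doxycycline. After 16hr at 37C, luminescence was read; lower signal indicates antagonism.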

[13] = qHTS assay for small molecule antagonists of the retinoid-related orphan receptor gamma (ROR-gamma) signaling pathway - cell viability counter screen (AID 720652; active means well fitted curve in the direction sought with a large enough effect in the repeat runs; inconclusive means weak or mixed curves; inactive means no such curve, though single readings can be large; an effect the other way counts as inactive or inconclusive;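 further: compound exposure lasted 16 hr before ATP read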); conditions: RORgamma reporter cell line viability counter screen; series mostly up to 92.2 µM
In short: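 Counter screen in CHO cells carrying TET-inducible ROR-gamma and an ROR response element-luciferase reporter; cells plated 5 hr, compound pinned, doxycycline added, then 16 hr at 37 C. Viability read as intracellular ATP by CellTiter-Glo luminescence.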

[14] = target: Nuclear receptor subfamily 1 group I member 2 (Rattus norvegicus) (UniProt Q9R1A7); assay: qHTS assay for small molecule activators of the rat pregnane X receptor (rPXR) signaling pathway (AID 651751; call rule not given here); conditions: rPXR reporter cells, luciferase (One-Glo), 24 h
Nuclear receptor subfamily 1 group I member 2 (Rattus norvegicus), sequence (Q9R1A7 whole entry, looked up): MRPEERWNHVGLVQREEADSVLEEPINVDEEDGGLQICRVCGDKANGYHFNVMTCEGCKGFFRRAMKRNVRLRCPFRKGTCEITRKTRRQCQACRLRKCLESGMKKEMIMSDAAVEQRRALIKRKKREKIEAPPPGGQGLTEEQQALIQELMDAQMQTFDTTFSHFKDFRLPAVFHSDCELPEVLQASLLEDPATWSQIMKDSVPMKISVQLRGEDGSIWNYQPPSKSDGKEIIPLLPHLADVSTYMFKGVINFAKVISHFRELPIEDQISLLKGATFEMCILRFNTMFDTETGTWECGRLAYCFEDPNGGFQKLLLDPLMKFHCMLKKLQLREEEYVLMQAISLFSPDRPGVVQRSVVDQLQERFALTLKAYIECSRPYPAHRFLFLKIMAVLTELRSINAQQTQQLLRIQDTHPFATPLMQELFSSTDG

[15] = qHTS assay for small molecule activators of the human pregnane X receptor (PXR) signaling pathway (AID 720659; call rule not given here); conditions: DPX-2 HepG2 CYP3A4-luciferase, 24 h; series mostly up to 92.3 µM
[16] = target: Cytochrome P450 3A4 (Homo sapiens) (UniProt P08684); assay: qHTS Assay for Inhibitors and Substrates of Cytochrome P450 3A4 (AID 884); conditions: recombinant CYP3A4, Luciferin-PPXE luminescence; series mostly up to 57.1 µM; further: nearly all actives have a fitted effect of over 50% in size; further: potency means the concentration at half of the fitted maximal effect
Cytochrome P450 3A4 (Homo sapiens), sequence (P08684 whole entry, looked up): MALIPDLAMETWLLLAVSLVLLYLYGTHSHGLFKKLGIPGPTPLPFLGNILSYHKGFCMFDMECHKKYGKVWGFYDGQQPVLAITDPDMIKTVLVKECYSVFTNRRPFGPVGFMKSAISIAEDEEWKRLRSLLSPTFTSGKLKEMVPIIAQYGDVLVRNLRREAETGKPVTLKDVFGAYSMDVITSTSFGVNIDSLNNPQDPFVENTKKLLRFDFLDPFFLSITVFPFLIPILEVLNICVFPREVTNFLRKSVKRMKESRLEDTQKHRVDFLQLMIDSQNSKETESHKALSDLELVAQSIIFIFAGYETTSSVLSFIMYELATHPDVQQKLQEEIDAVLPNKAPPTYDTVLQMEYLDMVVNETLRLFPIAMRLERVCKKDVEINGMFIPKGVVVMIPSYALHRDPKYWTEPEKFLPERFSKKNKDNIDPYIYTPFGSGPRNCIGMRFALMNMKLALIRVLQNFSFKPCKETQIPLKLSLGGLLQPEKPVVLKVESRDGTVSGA
In short: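 20 nM human CYP3A4 with 25 uM Luciferin-PPXE (at KM) in 200 mM KPO4, preincubated 10 min with compound; NADPH regeneration started a 60 min RT reaction. Luciferin detected by luminescence, normalized to 57 uM ketoconazole as full inhibition.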

[17] = MultiTox-Fluor Cytotoxicity Assay - LYMP1-002 - Dead Cells (AID 960); conditions: LYMP1-002 lymphoblastoid cells, dead-cell protease fluorescence; series mostly up to 46.1 µM; further: nearly all actives have a fitted effect of over 60% in size; further: potency means the concentration at half of the fitted maximal effect
In short: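 Human lymphoblastoid cells (LYMP1-002), 2500/well in complete medium, were exposed to compounds for 16 hr at 37 C. Dead-cell protease activity was read as bis-AAF-R110 fluorescence (Ex/Em 485/520), normalized to DMSO and 15 uM tetraoctylammonium bromide; AC50 from Hill fits.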

[18] = target: Glucocorticoid receptor (Homo sapiens) (UniProt P04150); assay: qHTS assay for small molecule agonists of glucocorticoid receptor signaling (AID 588532; active means well fitted curve in the direction sought with a large enough effect in the signal ratio, with a control signal flat; inconclusive means small, poorly fitted or top-dose-only effect, or a change in a side signal; inactive means no such curve, though single readings can be large or run the other way; the % refers to the signal ratio); conditions: HeLa MMTV-bla, beta-lactamase ratio, agonist, 18 h; stronger effect = higher value; percent of dexamethasone control, DMSO zero
Glucocorticoid receptor (Homo sapiens), sequence (P04150 whole entry, looked up): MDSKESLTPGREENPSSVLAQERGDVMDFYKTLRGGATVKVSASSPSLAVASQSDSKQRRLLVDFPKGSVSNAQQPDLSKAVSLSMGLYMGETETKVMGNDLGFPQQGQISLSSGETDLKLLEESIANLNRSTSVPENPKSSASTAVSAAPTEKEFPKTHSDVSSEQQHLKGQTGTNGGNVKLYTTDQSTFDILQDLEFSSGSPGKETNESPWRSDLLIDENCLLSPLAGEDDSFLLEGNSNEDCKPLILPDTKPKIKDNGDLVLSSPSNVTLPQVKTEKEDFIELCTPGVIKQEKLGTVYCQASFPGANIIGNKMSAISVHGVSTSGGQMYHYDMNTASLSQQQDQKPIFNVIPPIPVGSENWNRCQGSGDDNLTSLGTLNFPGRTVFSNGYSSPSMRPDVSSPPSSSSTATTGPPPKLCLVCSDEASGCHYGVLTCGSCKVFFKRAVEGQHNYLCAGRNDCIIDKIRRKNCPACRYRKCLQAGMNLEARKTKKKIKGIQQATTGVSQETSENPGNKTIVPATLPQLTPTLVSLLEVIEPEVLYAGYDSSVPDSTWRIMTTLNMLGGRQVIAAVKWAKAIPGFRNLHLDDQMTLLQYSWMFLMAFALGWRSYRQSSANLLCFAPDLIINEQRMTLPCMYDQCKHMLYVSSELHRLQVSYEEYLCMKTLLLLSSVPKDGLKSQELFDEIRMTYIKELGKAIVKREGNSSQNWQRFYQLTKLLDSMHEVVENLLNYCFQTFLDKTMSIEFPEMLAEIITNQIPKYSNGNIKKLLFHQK
In short: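 Quantitative HTS using CellSensor MMTV-bla HeLa cells in charcoal/dextran-treated serum; compounds tested up to 92 uM. After 18 h at 37 C, CCF4 dye reported reporter induction.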

[19] = target: Vitamin D3 receptor (Homo sapiens) (UniProt P11473); assay: qHTS assay for small molecule antagonists of vitamin D receptor signaling (AID 588541; calls by dose curve;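 further: receptor activated by calcitriol during compound treatment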); conditions: HEK293T VDR-UAS-bla, beta-lactamase ratio, antagonist mode; series mostly up to 76.7 µM
Vitamin D3 receptor (Homo sapiens), sequence (P11473 whole entry, looked up): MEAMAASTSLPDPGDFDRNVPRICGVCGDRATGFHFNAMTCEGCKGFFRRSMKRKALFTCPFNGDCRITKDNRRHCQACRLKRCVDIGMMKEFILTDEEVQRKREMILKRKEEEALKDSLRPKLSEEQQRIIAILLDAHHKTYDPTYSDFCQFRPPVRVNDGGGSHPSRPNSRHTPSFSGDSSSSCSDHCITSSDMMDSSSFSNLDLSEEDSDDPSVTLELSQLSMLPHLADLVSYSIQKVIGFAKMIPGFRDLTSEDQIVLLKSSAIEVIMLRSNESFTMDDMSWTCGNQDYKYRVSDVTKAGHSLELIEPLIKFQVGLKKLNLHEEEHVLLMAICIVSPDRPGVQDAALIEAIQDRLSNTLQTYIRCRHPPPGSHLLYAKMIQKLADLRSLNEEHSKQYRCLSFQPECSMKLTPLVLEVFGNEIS
In short: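 Antagonist-mode beta-lactamase reporter assay: HEK293T VDR-UAS-bla cells were exposed to titrated compound alongside 1-alpha,25-dihydroxyvitamin D3 at 3 nM final for 16 h. Values were normalized to the 50 nM agonist control and DMSO basal, with IC50 and efficacy from Hill equation fits.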

[20] = target: Vitamin D3 receptor (Homo sapiens) (UniProt P11473); assay: qHTS assay for small molecule agonists of vitamin D receptor signaling (AID 588543; calls by dose curve); conditions: HEK293T VDR-UAS-bla, beta-lactamase ratio, 16 h; series mostly up to 76.8 µM
In short: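 Measured: β-lactamase reporter activity (CCF4, 405 nm excitation, 460/530 nm emission) in HEK293T VDR-UAS-bla cells after 16 h compound exposure at 37 °C. Normalization against 50 nM 1α,25-dihydroxyvitamin D3 and DMSO; Hill-fit EC50.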

| SMILES | Potency [1] | Potency [2] | Potency [3] | outcome [4] | max response [5] | activity change % (negative = inhibition) [6] | activation [7] | Potency [8] | Potency [9] | outcome [10] | activation [11] | Potency [12] | Potency [13] | max response [14] | outcome [15] | Potency [16] | Potency [17] | activation [18] | outcome [19] | outcome [20] |
| --- | --- | --- | --- | --- | --- | --- | --- | --- | --- | --- | --- | --- | --- | --- | --- | --- | --- | --- | --- | --- |
| C=CCOC(=O)c1ccccc1C(=O)OCC=C | inactive | inactive | inactive | inactive | -9.89% and -14.8% | -9.14% (inactive) and 1.91% (inactive) | -0.242% (inactive) and -1.19% (inactive) | inactive | inactive | inactive | -0.581% (inactive) and 2.86% (inactive) | inactive | inactive | -2.3% (inactive) and 1.03% (inactive) | inactive |  |  |  |  |  |
| Clc1cc(Cl)c(Cl)cc1Cl | inactive | inactive | inactive | inactive | 4.21% and -11.5% | 5.68% (inactive) and 7.52% (inactive) | -2.65% (inactive) and -1.28% (inactive) | inactive | inactive | inactive | -0.0961% (inactive) and 4.29% (inactive) | inactive | inactive | 1.48% (inactive) and 5.88% (inactive) | inactive | inactive | inactive | 3.81% (inactive) and -2.02% (inactive) |  |  |
| CCCCCCCCOC(=O)c1cc(O)c(O)c(O)c1 |  |  | inactive | inactive |  | -6.19% (inactive) |  |  |  |  | 0.999% (inactive) |  |  | -0.212% (inactive) | inactive |  |  |  | inactive | inactive |
| O=[N+]([O-])c1cccc(Cl)c1Cl | inactive | inactive | inactive | inactive | 6.35% and -11.4% |  |  | inactive | inactive | inactive | 0.0517% (inactive) and -0.399% (inactive) | inactive | inactive | -1.89% (inactive) and -3.78% (inactive) | inactive | inactive | inactive | 3.57% (inactive) and 3.5% (inactive) | inactive | inactive |
| C=CC(=O)OCCOCCOCCOCCOC(=O)C=C | 31.6 µM (active) and 39.8 µM (active) | 39.8 µM [inconclusive] (active) |  |  |  |  | 28.9% (inactive) and 15.6% (inactive) | inactive | inactive | inactive | 1.73% (inactive) and 5.16% (inactive) | 11.9 µM (active) and 21.1 µM (active) | inactive |  | inactive | inactive | 20 µM (active) and 25.1 µM (active) | -5.18% (inactive) |  | inactive |
| C=Cc1ccccc1Cl | inactive | inactive | inactive | inactive | -6.66% | 9.88% (inactive) | -0.152% (inactive) | inactive | inactive | inactive | -0.0962% (inactive) | inactive | inactive | 1.05% (inactive) | inactive | inactive | inactive | -0.22% (inactive) | inactive | inactive |
| COc1ccc2[nH]cc(CCNc3cc(-c4cccc(C#N)c4)ncn3)c2c1 |  |  |  |  |  |  |  |  |  |  |  |  |  |  |  | 3.98 µM (active) |  |  |  |  |
| COCC(=O)O | inactive | inactive | inactive | inactive | 0.473% and -13.2% | -5.02% (inactive) and -7.68% (inactive) | 0.0042% (inactive) and -6.16% (inactive) | inactive | inactive | inactive | -1.91% (inactive) and 0.0528% (inactive) | inactive | inactive | 1.77% (inactive) and 0.862% (inactive) |  | inactive | inactive | 1.9% (inactive) and -4.38% (inactive) | inactive | inactive |

Reference: PubChem BioAssay (NCATS)
